The values that follow come from the antibiotic and cytotoxicity screens of Wong et al. (2023).

Molecules are shown by their SMILES. In all, about 39,000 compounds went through this assay and about 3,300 (8.5%) were called active. This is one part of a sample in which actives are shown more often than they occur.

This experiment has as its system HepG2. Kind of experiment: cytotoxicity call (relative viability < 0.9). The following applies: 10 µM.
For the compound `Cc1ccc(S(=O)(=O)N(C)C[C@H]2Oc3ccc(NS(=O)(=O)c4cccs4)cc3C(=O)N([C@@H](C)CO)C[C@@H]2C)cc1`, the cytotoxicity call is “inactive”.
On to `COC(=O)C[C@@H]1CC[C@H]2[C@H](COc3ccc(NS(=O)(=O)c4ccccc4Cl)cc3C(=O)N2C)O1`, for which the cytotoxicity call was “inactive”.
Then `O=C(C[C@@H]1CC[C@H](NS(=O)(=O)c2ccccc2)[C@H](CO)O1)NCc1ccncn1`, with “inactive”; and `C[N+](C)(C)CCCCCC[N+](C)(C)C.[Br-].[Br-]`, with “inactive”; and `C[C@@H]1CN([C@@H](C)CO)C(=O)CCCn2cc(nn2)CO[C@H]1CN(C)C(=O)Nc1ccnc(N2CCOCC2)c1`, with “inactive”.
Regarding `C[C@@H]1CN([C@H](C)CO)C(=O)c2cc(NC(=O)Nc3ccc(C(F)(F)F)cc3)ccc2O[C@H]1CN(C)Cc1ccncc1`, the cytotoxicity call is “inactive”.
To `C[C@@H]1CCCCO[C@H](CN(C)Cc2ccc(C(F)(F)F)cc2)[C@H](C)CN([C@@H](C)CO)C(=O)c2cc(NC(=O)Nc3ccc(F)cc3)ccc2O1` belongs “active”.
To `C[C@@H](N)c1cnn(-c2ccccc2F)c1` belongs “inactive”; to `Cc1ccccc1NC(=O)CC(C)C`, “inactive”.
Then `O=C(Cc1ccncc1)Nc1ccc2c(c1)[C@H]1C[C@H](CC(=O)N3CCc4ccccc4C3)O[C@H](CO)[C@H]1O2`, with “inactive”; and `COc1ccc(NC(=O)Nc2ccc3c(c2)C(=O)N([C@H](C)CO)C[C@H](C)[C@@H](CN(C)Cc2ccc4c(c2)OCO4)OCCCC[C@H](C)O3)cc1`, with “inactive”.
On to `CC(C)NC(=O)N[C@@H]1C=C[C@@H](CC(=O)NCCN2CCCC2)O[C@H]1CO`, for which the cytotoxicity call is “inactive”.
To `Cc1ccc(S(=O)(=O)Nc2ccc3c(c2)C(=O)N([C@@H](C)CO)C[C@@H](C)[C@@H](CN(C)Cc2ccc(Oc4ccccc4)cc2)O3)cc1` belongs “active”; to `C=C1C[C@]23CC[C@@H]4[C@@](C)(CCC[C@@]4(C)C(=O)O)[C@H]2CC[C@H]1C3`, “active”; to `O=S1(=O)N[C@H](c2ccccc2)CO1`, “inactive”.
Then `OC(c1ccc(-c2ccc(CN3CCN(Cc4ccncc4)CC3)cc2)c(F)c1)(C(F)(F)F)C(F)(F)F`, with “inactive”.
Then `C[C@H](CO)N1C[C@H](C)[C@@H](CN(C)S(=O)(=O)c2cccs2)OCCCC[C@H](C)Oc2ccc(NS(=O)(=O)c3cn(C)cn3)cc2C1=O`, with “inactive”; and `CCC(=O)N[C@@H]1CC[C@@H](CC(=O)OC)O[C@H]1CO`, with “inactive”.
As for `CCCCN(CCCC)CC(O)c1cc(Cl)cc2c1-c1ccc(Cl)cc1C2=Cc1ccc(Cl)cc1` (stereo not given), the cytotoxicity call is “active”.
Regarding `CS(=O)(=O)N1CCN(Cc2cc3nc(-c4cccc5n[nH]cc45)nc(N4CCOCC4)c3s2)CC1`, the cytotoxicity call was “active”.
To `C[C@H](CO)N1C[C@H](C)[C@@H](CN(C)C(=O)Nc2cccc3ccccc23)Oc2c(NS(=O)(=O)c3cccs3)cccc2C1=O` belongs “inactive”.
As to `O=C(O)[C@@H](O)c1ccccc1`, the cytotoxicity call was “inactive”.
Then `C[C@H](CO)N1C[C@H](C)[C@H](CN(C)C(=O)Nc2ccc(C(F)(F)F)cc2)OCCCC[C@H](C)Oc2ccc(NS(=O)(=O)c3ccc(F)cc3)cc2C1=O`, with “inactive”; and `COc1ccc(S(=O)(=O)Nc2cccc3c2O[C@@H](CN(C)S(=O)(=O)c2ccc(OC)cc2)[C@@H](C)CN([C@@H](C)CO)C3=O)cc1`, with “inactive”; and `N=C(N)NCCCCNC(=N)N`, with “active”.
Regarding `C[C@@H]1CN([C@@H](C)CO)C(=O)c2cc(NC(=O)Nc3cccc4ccccc34)ccc2O[C@@H](C)CCCCO[C@H]1CN(C)Cc1ccc2c(c1)OCO2`, the cytotoxicity call was “active”.
Then `C[C@@H]1CN([C@H](C)CO)C(=O)c2cc(NC(=O)NC3CCCCC3)ccc2O[C@@H]1CN(C)S(C)(=O)=O`, with “inactive”.
Then `COc1ccc(S(=O)(=O)Nc2ccc3c(c2)C(=O)N([C@H](C)CO)C[C@@H](C)[C@@H](CN(C)C(=O)Nc2ccccc2)OCCCC[C@@H](C)O3)cc1`, with “inactive”.
On to `C=C1C(=O)OC2C1CCC(C)=CCCC1(C)OC21` (stereo not given), for which the cytotoxicity call was “active”.
Then `O=C(C[C@@H]1C=C[C@H](NC(=O)c2ccc(F)cc2)[C@H](CO)O1)NCc1ccncn1`, with “inactive”; and `COc1ccc(S(=O)(=O)N(C)C[C@H]2OCCCC[C@@H](C)Oc3ccc(NC(=O)Nc4ccc(F)cc4)cc3C(=O)N([C@@H](C)CO)C[C@@H]2C)cc1`, with “inactive”; and `C[C@@H]1CCCCO[C@H](CN(C)C(=O)Nc2cccc3ccccc23)[C@H](C)CN([C@@H](C)CO)C(=O)c2cc(NC(=O)Nc3ccc4c(c3)OCO4)ccc2O1`, with “inactive”.
For `COc1ccc([C@@H]2C/C=C\C[C@@H](c3cccc(Cl)c3)NC(=O)[C@@H](c3ccccc3)CC(=O)N2)c(OC)c1`, the cytotoxicity call was “inactive”.
Then `C[C@@H]1CN([C@@H](C)CO)C(=O)c2cc(NC(=O)Nc3cccc4ccccc34)ccc2O[C@@H](C)CCCCO[C@H]1CN(C)Cc1ccccc1`, with “active”; and `C[C@H]1CN([C@@H](C)CO)C(=O)Cc2cc(NC(=O)Nc3ccc(C(F)(F)F)cc3)ccc2O[C@@H]1CN(C)Cc1ccccc1`, with “inactive”.
Then `Oc1ccc(C=Cc2cc(O)cc(O)c2)cc1`, with “inactive”; and `COc1ccc2c3c([nH]c2c1)[C@H](CO)N(C[C@]13CCN(CC1)Cc1ccccc1OC)C(=O)Nc1ccc(cc1)F`, with “inactive”.
Then `COc1cccc(C#Cc2ccc([C@@H]3[C@H]4CN(S(=O)(=O)c5ccccc5C)CC(=O)N4[C@H]3CO)cc2)c1`, with “inactive”; and `C[C@H]1CN([C@@H](C)CO)C(=O)c2cccc(NC(=O)Nc3ccc4c(c3)OCO4)c2O[C@H]1CN(C)Cc1ccc(-c2ccccc2)cc1`, with “inactive”.
For `C[C@H]1CN([C@@H](C)CO)C(=O)c2cc(NC(=O)CCCN(C)C)ccc2O[C@H]1CN(C)Cc1ccc(Oc2ccccc2)cc1`, the cytotoxicity call was “active”.
With `C[C@@H]1CCCCO[C@@H](CN(C)Cc2ccccc2)[C@H](C)CN([C@H](C)CO)C(=O)c2cc(NC(=O)Nc3ccc4c(c3)OCO4)ccc2O1`, the cytotoxicity call is “inactive”.
For the compound `O=C(C[C@@H]1CC[C@H]2[C@@H](COC[C@@H](O)CN2S(=O)(=O)c2ccccc2Cl)O1)NCc1ccccc1Cl`, the cytotoxicity call was “inactive”.
Take `C[C@@H]1CN([C@@H](C)CO)C(=O)Cc2cc(NC(=O)Nc3ccc(C(F)(F)F)cc3)ccc2O[C@@H]1CN(C)C(=O)Nc1ccc(F)cc1`: the cytotoxicity call is “active”.
